# Test results from PubChem BioAssay.
# Calls of active or inactive are those of the source.
# Columns and labels:
# [1] = test system: Human papillomavirus type 1a protein E7 (residues 44-93); test: HPV1a E7 fragment binders on microarrays, primary screen, biochemical, small-molecule microarray, residues 44-93, 635 nm fluorescence (AID 1108); settings: small-molecule microarray binding, fluorescence 635 nm; higher = more signal;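 note: E7 fragment applied at 1 µg/mL in TBST for 1 h at 4 C; score combines spot fluorescence with its signal to noise ratio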
# [2] = modulators of HCV replicon luciferase signal, primary screen, HCV replication inhibitor project, Huh7 cells, luciferase reporter (AID 1109); settings: 48 h, higher = more signal;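 note: huh7 hepatoma cells harbouring a luciferase neomycin HCV replicon reporter; luciferase luminescence as measure of HCV replicon replication; test concentration not given here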
# [3] = biological target: Left-right determination factor 2 (Homo sapiens) (UniProt O00292); test: LEFTY2 binders on small-molecule microarrays, primary screen, biochemical, small-molecule microarray, 635 nm fluorescence scan (AID 1110); settings: LEFTY2 binding, higher = more signal
# Left-right determination factor 2 (Homo sapiens), sequence (O00292 whole entry, looked up): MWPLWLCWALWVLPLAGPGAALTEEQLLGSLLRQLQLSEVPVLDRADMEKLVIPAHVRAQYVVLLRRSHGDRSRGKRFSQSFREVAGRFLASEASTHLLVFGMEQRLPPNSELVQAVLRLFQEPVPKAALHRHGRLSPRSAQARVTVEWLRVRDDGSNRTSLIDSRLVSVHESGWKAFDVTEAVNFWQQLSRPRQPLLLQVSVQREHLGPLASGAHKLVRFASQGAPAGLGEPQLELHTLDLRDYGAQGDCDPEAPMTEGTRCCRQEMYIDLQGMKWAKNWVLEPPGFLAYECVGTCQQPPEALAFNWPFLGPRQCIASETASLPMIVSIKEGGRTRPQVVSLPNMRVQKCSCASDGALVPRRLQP
# [4] = biological target: Calmodulin-1 (Homo sapiens) (UniProt P0DP23); test: CALM1 binders on microarrays, EGTA buffer, profiling panel, biochemical, small-molecule microarray, Cy5-labelled CALM1 (AID 1111); settings: Cy5-CALM1 binding fluorescence, higher = more signal;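 note: labelled calmodulin applied in Tris saline Tween buffer holding calcium plus EGTA and DTT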
# [5] = biological target: Calmodulin-1 (Homo sapiens) (UniProt P0DP23); test: calcium-bound CALM1 binders on microarrays, profiling panel, artefact control for SMM control-protein annotation, biochemical, small-molecule microarray, Cy5-labelled CALM1, plus calcium (AID 1112); settings: Cy5-CALM1 binding fluorescence, higher = more signal;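 note: score merges spot fluorescence with signal to noise from triplicate slides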
# [6] = small-molecule microarray binders of probe aWnt5a, primary screen, biochemical, biotinylated probe, 635/667 nm fluorescence (AID 1113); settings: higher = more signal;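 note: score merges 667 nm fluorescence intensity with signal-to-noise per printed feature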
# [7] = small-molecule microarray binders of probe aShh, primary screen, biochemical, biotinylated probe, 635/667 nm fluorescence (AID 1114); settings: higher = more signal;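 note: probe is biotin-labelled aShh protein from a stem cell growth factor screen; measures binding of labelled protein to compounds printed on the slide; score merges feature fluorescence at 667 nm with signal-to-noise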
# [8] = small-molecule microarray binders of probe aNog, primary screen, biochemical, biotinylated probe, 635/667 nm fluorescence (AID 1115); settings: higher = more signal;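 note: probe is biotinylated aNog protein used at 0.15 µg/mL for 1 h at 4 C; z-score combines 667 nm fluorescence of each spot with its signal to noise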
# [9] = biological target: Torsin-1A-interacting protein 1 (Homo sapiens) (UniProt Q5JTV8); test: LAP1 binders from COS7 cell lysate, primary screen, small-molecule microarray, 635/667 nm fluorescence (AID 1116); settings: COS7-hLAP1 lysate binding, 635 nm fluorescence, higher = more signal
# Torsin-1A-interacting protein 1 (Homo sapiens), sequence (Q5JTV8 whole entry, looked up): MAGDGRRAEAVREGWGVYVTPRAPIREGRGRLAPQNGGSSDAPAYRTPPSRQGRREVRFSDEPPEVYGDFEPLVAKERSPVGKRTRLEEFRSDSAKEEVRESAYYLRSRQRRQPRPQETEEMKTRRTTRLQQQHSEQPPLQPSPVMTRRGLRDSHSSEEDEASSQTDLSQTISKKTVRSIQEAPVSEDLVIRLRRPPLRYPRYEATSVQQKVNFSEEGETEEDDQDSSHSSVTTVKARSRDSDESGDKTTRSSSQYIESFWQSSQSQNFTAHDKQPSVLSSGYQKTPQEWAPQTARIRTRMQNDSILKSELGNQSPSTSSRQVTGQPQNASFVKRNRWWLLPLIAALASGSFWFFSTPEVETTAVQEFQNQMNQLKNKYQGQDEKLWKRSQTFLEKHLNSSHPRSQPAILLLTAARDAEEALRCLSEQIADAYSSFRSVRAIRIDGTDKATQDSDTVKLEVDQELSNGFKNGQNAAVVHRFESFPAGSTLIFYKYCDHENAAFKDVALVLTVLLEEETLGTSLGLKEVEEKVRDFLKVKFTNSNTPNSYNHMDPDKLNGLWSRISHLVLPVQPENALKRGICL
# [10] = biological target: Alpha-bungarotoxin (Bungarus multicinctus) (UniProt P60615); test: alpha-bungarotoxin binders on microarray, profiling panel, artefact control for SMM control protein annotation, biochemical, small-molecule microarray, Alexa647 label, 635/667 nm fluorescence (AID 1117); settings: alpha-BTX-A647 binding fluorescence, higher = more signal
# Alpha-bungarotoxin (Bungarus multicinctus), sequence (P60615 whole entry, looked up): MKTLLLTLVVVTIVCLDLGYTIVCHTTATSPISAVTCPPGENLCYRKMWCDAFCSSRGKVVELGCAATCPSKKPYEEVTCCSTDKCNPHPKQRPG
# Albumin (Bos taurus) = Albumin (Bos taurus) (UniProt P02769); test: bovine serum albumin binders on microarray, profiling panel, artefact control for SMM control protein annotation, biochemical, small-molecule microarray, Alexa647 label, 635/667 nm fluorescence (AID 1118); settings: BSA-A647 binding, fluorescence 635 nm, higher = more signal;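 note: score merges 667 nm emission intensity and signal-to-noise per printed compound spot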
# Albumin (Bos taurus), sequence (P02769 whole entry, looked up): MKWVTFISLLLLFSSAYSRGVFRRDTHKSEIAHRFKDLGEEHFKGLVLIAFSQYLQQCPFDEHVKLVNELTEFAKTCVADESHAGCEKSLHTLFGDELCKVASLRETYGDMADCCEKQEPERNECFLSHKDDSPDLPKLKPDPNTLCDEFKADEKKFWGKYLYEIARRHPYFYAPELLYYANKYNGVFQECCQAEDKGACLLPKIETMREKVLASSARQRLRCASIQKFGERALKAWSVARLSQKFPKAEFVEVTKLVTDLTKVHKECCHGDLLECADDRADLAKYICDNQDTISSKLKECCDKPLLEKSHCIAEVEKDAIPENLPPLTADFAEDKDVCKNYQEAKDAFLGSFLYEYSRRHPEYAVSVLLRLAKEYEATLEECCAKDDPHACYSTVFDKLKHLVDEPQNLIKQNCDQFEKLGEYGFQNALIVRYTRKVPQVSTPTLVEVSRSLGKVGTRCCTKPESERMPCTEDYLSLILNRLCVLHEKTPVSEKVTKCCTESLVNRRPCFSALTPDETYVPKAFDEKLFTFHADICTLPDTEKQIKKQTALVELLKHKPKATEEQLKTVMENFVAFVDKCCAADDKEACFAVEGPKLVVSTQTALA
# [11] = small-molecule microarray binders of probe aXIP, primary screen, biochemical, NeuroSMM set, 635/667 nm fluorescence (AID 1119); settings: higher = more signal, called active from +8 up or from −8 down;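 note: probe is the protein aXip251-270 applied at 1 µg/mL to compound-printed slides; binding of probe to printed compounds measured as 667 nm fluorescence plus signal to noise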
# [12] = small-molecule binders of probe aNOTCH3, primary screen, biochemical, small-molecule microarray, 635/667 nm fluorescence (AID 1120); settings: higher = more signal;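 note: probe is a biotin-tagged antibody raised against NOTCH3 rather than NOTCH3 protein; score merges spot fluorescence near 667 nm with spot signal to noise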
# [13] = small-molecule binders of probe aNOTCH2, primary screen, biochemical, small-molecule microarray, 635/667 nm fluorescence (AID 1121); settings: higher = more signal;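 note: score merges feature fluorescence read at 667 nm with its signal to noise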
# [14] = biological target: Carbonic anhydrase 2 (Homo sapiens) (UniProt P00918); test: CAII small-molecule binders, profiling panel, biochemical, small-molecule microarray, Alexa647-labelled CAII (AID 1122); settings: CAII-A647 binding fluorescence, higher = more signal
# [15] = COS7 lysate on small-molecule microarray, probe aHis, 635 nm (AID 1123); settings: COS7 cell lysate, fluorescence, higher = more signal;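 note: z-score combines 667nm fluorescence intensity with signal-to-noise per printed compound spot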
# [16] = compound binding in COS7 lysate, probe aLAP1, primary screen, cell lysate, small-molecule microarray (AID 1124); settings: probe aLAP1, fluorescence, higher = more signal;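 note: lysate comes from COS7 cells expressing LAP1 and is applied at 0.3 µg/mL; score merges spot fluorescence near 667 nm with signal-to-noise over triplicate slides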
# Sam68 (KHDRBS1) = test: Sam68 small-molecule binders, primary screen, biochemical, small-molecule microarray, 635 nm fluorescence (AID 1125); settings: small-molecule microarray binding, higher = more signal;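 note: score merges 667 nm channel intensity with signal to noise over triplicate slides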
# [17] = test system: Chordin-like protein 2 (CHRDL2); test: CHRDL2 small-molecule binders, primary screen, biochemical, small-molecule microarray, 635 nm fluorescence (AID 1126); settings: small-molecule microarray binding, fluorescence 635 nm; higher = more signal;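 note: printed compound slides probed with Chrdl2 protein at 4 µg/mL for 1 h at 4 C; score merges 667 nm emission intensity with signal to noise over three replicate slides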
# [18] = biological target: Concanavalin-A (Canavalia ensiformis) (UniProt P02866); test: ConA small-molecule binders, primary screen, artefact control for SMM control protein annotation, biochemical, small-molecule microarray, Alexa647 label, 635 nm (AID 1127); settings: ConA-A647 binding fluorescence, higher = more signal;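 note: z combines 667 nm emission intensity with signal-to-noise across three replicate slides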
# Concanavalin-A (Canavalia ensiformis), sequence (P02866 whole entry, looked up): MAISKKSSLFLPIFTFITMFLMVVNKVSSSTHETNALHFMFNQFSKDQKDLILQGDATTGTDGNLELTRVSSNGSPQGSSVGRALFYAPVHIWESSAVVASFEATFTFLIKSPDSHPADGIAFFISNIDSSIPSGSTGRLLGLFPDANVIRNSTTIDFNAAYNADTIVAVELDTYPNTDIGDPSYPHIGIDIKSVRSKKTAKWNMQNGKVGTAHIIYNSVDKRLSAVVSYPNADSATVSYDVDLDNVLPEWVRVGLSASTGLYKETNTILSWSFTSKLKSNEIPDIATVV
Structure (SMILES),composite z-score [1],z-score [2],composite z-score [3],composite z-score [4],composite z-score [5],composite z-score [6],composite z-score [7],composite z-score [8],composite z-score [9],composite z-score [10],composite z-score (Albumin (Bos taurus)),composite Z-score [11],composite z-score [12],composite z-score [13],composite z-score [14],composite z-score [15],composite z-score [16],composite z-score (Sam68 (KHDRBS1)),composite z-score [17],composite z-score [18]
C=C(CCCC)C(=O)CC[C@H](OC(=O)c1ccccc1-c1ccccc1C(=O)O)c1ccc(OCCO)cc1,1.34,-2.05,0.849,0.945,-0.898,-0.119,-0.154,-0.495,0.479,1.02,0.763,-0.235 (inactive),0.184,-0.185,0.573,1.2,-0.0334,0.958,0.0139,0.969
CO[C@H]1O[C@H](CO)[C@@H](OC(=O)Nc2ccccc2-c2ccccc2)[C@H](OC(=O)Nc2ccccc2)[C@H]1OC(=O)Nc1ccccc1,0.922,-2.49,0.732,1.27,-0.144,0.169,0.269,0.225,1.07,1.64,0.167,-0.295 (inactive),0.199,-0.0846,0.701,2.41,0.268,1.3,0.697,1.15
C=C1C(=O)C=C2CN(C(=O)c3ccccc3)[C@@](Cc3ccc(OC)cc3)(C(=O)OC)[C@@H]12,1.43,-2.72,-0.135,2.16,0.311,0.164,0.232,2.04,1.04,1.2,1.07,0.579 (inactive),0.711,0.11,0.523,3.32,0.471,1.3,-0.639,1.14
C=CCC(OC(C)=O)[C@@H]1[C@@H](N(Cc2ccc(-c3cccc(C(F)(F)F)c3)o2)C(=O)c2ccc(-c3ccccc3)cc2)c2cc(OCCCO)ccc2N1C(=O)c1ccc2ccccc2c1 (stereo not given in full),-0.701,-0.514,0.27,0.0114,0.255,-0.119,0.0121,-0.399,0.33,0.0035,-0.192,-0.0127 (inactive),0.0445,-0.0707,0.323,0.234,-0.376,-0.689,0.0823,-0.654
CN(C)CCCNC(=O)[C@@H]1c2ccccc2C(=O)N(Cc2ccccc2C(F)(F)F)[C@H]1c1ccc(CO)cc1,-0.242,-1.68,-1.42,-0.206,-0.263,-0.1,-0.138,-0.163,0.689,0.542,0.334,0.0871 (inactive),-0.0106,-0.0996,0.338,1.35,0.2,0.793,-1.5,0.0021
CC(C)=CCCC(C)=CC(O)C1C=CC2C(=O)NC(=O)C2N1Nc1ccc(Cl)cc1Cl (stereo not given),1.36,-0.922,0.41,1.69,0.254,-0.0327,0.14,1.5,1.17,0.451,0.909,-0.0883 (inactive),0.0952,-0.0464,0.596,1.49,1.36,0.623,0.307,0.623
O=C(NC1CC1)[C@@H]1c2ccccc2C(=O)N(Cc2cc(C(F)(F)F)cc(C(F)(F)F)c2)[C@H]1c1ccc(CO)cc1,1.35,-1.02,-0.876,0.146,-0.366,-0.0203,-0.517,0.431,-0.0446,0.955,-0.148,-0.563 (inactive),-0.352,-0.102,0.679,1.29,0.174,0.157,-0.936,0.321
CCCCCC1=C2CNC(Cc3ccccc3)(C(=O)OC)C=C2C(C)C1=O (stereo not given),0.719,-1.85,-1.75,1.54,1.46,-0.0643,0.45,1.7,1.64,0.175,0.638,0.881 (inactive),0.183,0.0878,0.648,2.17,0.984,-0.49,-1.52,-0.86
CC(C)C(CO)N1C(=O)[C@@H]2C3C(=O)OCCC/C=C\[C@H]3OC23C=CCN(Cc2ccccc2)C(=O)[C@@H]13 (stereo not given in full),-1.78,0.537,-1.05,-0.969,0.574,-0.0643,0.254,-0.103,1.14,-1.68,-1.25,-0.157 (inactive),-0.159,-0.11,0.902,0.708,1.5,-0.173,-1.11,-1.67
O=C1O[C@@H](c2ccccc2)[C@@H](c2ccccc2)N2[C@@H](c3ccc(OCCO)cc3)[C@]3(C(=O)Nc4ccc(C#CC5(O)CCCCCC5)cc43)[C@@H](C(=O)Nc3nc4ccccc4s3)[C@H]12,1.44,-2.29,0.755,1.6,0.646,0.0775,0.156,0.516,1.34,1.41,0.691,-0.144 (inactive),0.0169,-0.0664,0.608,2.31,0.36,1.29,0.583,1.01
COCCCN1C(=O)[C@@]2(c3ccc([N+](=O)[O-])cc3)CC(=O)N(CC34CC5CC(CC(C5)C3)C4)[C@@H]2c2ccc(CO)cc21,0.372,-0.445,-0.407,-0.226,-0.406,-0.096,-0.291,-0.461,-0.507,0.241,-0.0098,0.208 (inactive),-0.101,-0.0666,0.48,0.373,0.991,0.229,-0.0444,0.728
CCCNC(=O)[C@@]1(Sc2ccc(C)cc2)CC(=O)N(Cc2ccccc2Cl)[C@@H]1c1ccc(CO)cc1I,0.135,-2.17,-1.4,0.284,0.321,-0.129,-0.132,1.91,-0.0631,0.461,-0.266,-0.588 (inactive),0.965,-0.0836,0.529,0.649,-0.0685,-0.169,-1.56,0.0737
O=C(NCC(O)CO)C1N=C(c2ccc(OCCCO)cc2)N(c2ccccc2)O1 (stereo not given),1.08,-0.95,0.48,0.0138,-0.332,-0.103,-0.232,-0.243,1.35,0.282,-0.138,-0.226 (inactive),-0.0996,0.162,0.821,0.0043,1.04,1,0.157,0.53
COC(=O)[C@@]1(Cc2ccc(F)cc2)[C@H]2c3cc(C(=O)N4CCCC4)n(Cc4cc(F)cc5c4OCOC5)c3C[C@H]2CN1C(=O)c1ccccc1,-0.0014,-2.1,-0.285,1.37,1.05,0.179,0.184,-0.694,-0.415,0.92,0.892,0.364 (inactive),0.0925,0.0266,-0.0414,-0.203,-0.669,-0.349,-0.631,1.07
C=C(COC)C(=O)CC[C@@H](OC(=O)c1ccccc1-c1ccccc1C(=O)O)c1ccc(OCCO)cc1,-0.0675,-1.88,0.079,-0.601,-0.942,-0.145,-0.304,0.338,1.21,-0.0978,-0.238,0.081 (inactive),-0.0491,-0.154,0.784,0.113,0.238,0.576,0.319,-0.0355
C=CCOC(=O)[C@@H]1[C@H]2C(=O)O[C@H](c3ccccc3)[C@H](c3ccccc3)N2[C@H](c2ccc(OCCOC(=O)[C@H]3C[C@H]4C(=O)N[C@@H](CCCCN(C)C)C(=O)N4[C@H]3c3ccc(O)cc3)cc2)[C@@]12C(=O)Nc1ccc(I)cc12,1.06,-3.31,1.17,-0.842,-0.972,0.0317,-0.0578,0.219,1.31,1.51,-0.839,0.929 (inactive),0.0006,-0.0698,0.426,1.95,0.148,1.29,1.1,1.15
CN(C)CCCNC(=O)[C@@]1(C)c2ccccc2C(=O)N(Cc2ccc(OC(F)(F)F)cc2)[C@H]1c1ccc(CO)cc1,0.0228,-2.26,-1.01,-0.415,0.522,-0.115,-0.0978,0.738,1.76,1.5,0.548,0.0333 (inactive),-0.139,-0.0357,0.706,1.83,1.03,0.0786,-0.616,-0.451
